Assay outcomes deposited in PubChem BioAssay by National Center for Advancing Translational Sciences (NCATS).
Compounds with a hit are over-represented: about 13% of the library has one in this group of screens.
LASV entry inh: qHTS for Inhibitors of binding or entry into cells for Lassa Virus. Lassa virus pseudotype entry inhibition, cell reporter. Potency, µM (top dose mostly 37.9 µM), for inactives: at the highest dose activity change, negative = inhibition, hits mostly inhibitors. hit rate 1.2% among 300,000. AID 540256, 2011; calls by dose curve; tested in HEK293 cells; further: potency means the concentration at half of the fitted maximal effect; on the % scale 0 is the no-effect control and ±100 the full control effect; nearly all actives have a fitted effect of over 50% in size
Marburg entry inh: qHTS for inhibitors of binding or entry into cells for Marburg Virus; Marburg virus pseudotyped entry inhibition, cell reporter; Potency, µM (highest dose often 37.8 µM), for the others: at the highest dose activity change, negative = inhibition, most hits filed as inhibitors; hit rate 1.8% among 300,000; AID 540276, 2011; calls by dose curve; tested in HEK293 cells; further: potency means the concentration at half of the fitted maximal effect; on the % scale 0 is the no-effect control and ±100 the full control effect
Cycloheximide cs: Cycloheximide Counterscreen for Small Molecule Inhibitors of Shiga Toxin; cell reporter, cycloheximide protein synthesis inhibition counterscreen; max response, %; hit rate 12% among 300,000; AID 2314, 2010; in the data active means max response mostly above about 13%, no sharp cut-off; inactive means mostly below about 14%; further: read at 38.3 µM for the half of the compounds with a filed dose; 0% is about no effect
HCV inh: qHTS Assay for Inhibitors of Hepatitis C Virus (HCV) | Huh7.5.1 HCVcc-Cre infection, luciferase reporter, 44 h | Potency, µM (highest dose often 41.8 µM), for the others: top-dose activity change, negative = inhibition, hits mostly inhibitors | hit rate 3.4% among 340,000 | AID 651820, 2012; active means well fitted inhibition curve with a large enough effect; inconclusive means small, poorly fitted or top-dose-only effect, or another doubt; inactive means no such curve, though single readings can be large or run the other way; further: potency means the concentration at half of the fitted maximal effect; on the % scale 0 is the no-effect control and ±100 the full control effect
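Antiviral activity was scored by luciferase reporter output from cells infected with HCVcc-Cre (~0.5 moi) in presence of compound, 44 h infection period, cells seeded 1,000/well 4 h prior.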
FMDV inh: High Throughput Screening for Foot and Mouth Disease Virus Antivirals. FMDV antiviral cell-based qHTS. hit rate 1.2% among 410,000. Potency, µM (top dose mostly 57.9 µM), for inactives: at the highest dose activity change, negative = inhibition, most hits filed as inhibitors; calls by dose curve; tested in HEK293T cells; further: read-out not given here; potency means the concentration at half of the fitted maximal effect; on the % scale 0 is the no-effect control and ±100 the full control effect; nearly all actives have a fitted effect of over 45% in size
Shiga toxin inh: A qHTS for Small Molecule Inhibitors of Shiga Toxin | Vero cells, Shiga toxin protein synthesis inhibition reporter | inhibition, % at 38.7 µM | AID 2315, 2010 | hit rate 9.2% among 290,000; in the data active means inhibition mostly above about 28%, no sharp cut-off; inactive means mostly below about 43%; further: 0% is about no effect
Active calls of the source: *; ? = inconclusive; / = no result shown; [ ] = remark or other dose.

SMILES	LASV entry inh	Marburg entry inh	Cycloheximide cs	HCV inh	FMDV inh	Shiga toxin inh
Cc1ccc2nc(C(C)(C)C)c(Cc3ccsc3)n2c1	/	/	/	/	12%	/
CC(=O)Nc1ccc(C(=O)N2CCN(C(=O)c3ccco3)CC2)cc1	6%	18%	-4	8%	/	-25
CCC1(c2ccc(F)cc2)NC(=O)N(CC(=O)N2CCN(S(=O)(=O)c3ccc(Cl)cc3)CC2)C1=O (configuration not stated)	-28%[46.1 µM]	-10%	/	?	-11%	/
O=C(CSc1nnc(-c2ccccc2Cl)o1)N1CCCCC1	/	/	37*	4%	0%	83*
O=C(OCc1ccc(Br)cc1)c1cnc(Cl)c(Cl)c1	/	-8%[46.1 µM]	-6	19%	13%	-8
CCc1cc2c(=O)n(Cc3ccco3)c(SCc3c(C)noc3C)nc2s1	?	?	12*	10µM*	-21%	42*
OC(CN1CCN(Cc2ccccc2)CC1)Cn1c2ccccc2c2ccccc21 (configuration not stated)	-25%	?	-3	11µM*	-19%	-11
Cc1noc(C(=O)Nc2cccc(Cl)c2)c1Cl	/	/	33*	-11%	28%	60*
O=C(/C=C\c1ccccc1)c1ccccc1O	/	6%[14.2 µM]	/	/	/	/
O=C(c1ccc2ccccc2c1)N1CCc2ccccc21	2%	0%[46.1 µM]	37*	-11%	33%	48
C/C=C/c1cccc(-c2nc(C(=O)NC3CCCC3)cc3c2[C@@H](CCO)N(S(=O)C(C)(C)C)C3)c1 (some centres not stated)	/	/	/	/	-24%	/
Cc1cc(OCC(=O)Nc2cccc(S(=O)(=O)N3CCCC3)c2)ccc1Cl	?	5µM*	/	?	0%	/
O=C(NCc1ccccc1)c1cc(Sc2cccc(Cl)c2)nc2ccccc12	27%[46.1 µM]	/	/	/	8%	/
CCCC(=O)Nc1nc2ccc3nc(C)sc3c2s1	16%	-18%	40*	?	61%	95*
Cc1cc(=O)oc2cc(OC(C)C(=O)N3CCCc4ccccc43)ccc12 (configuration not stated)	1%	?	24*	-13%	-30%	60
Cc1cccc2c1c1ccc3c(c1n2C)C(=O)C=CC3=O	/	/	2	-18%	14µM*	6
Cc1ccc(OCCSc2nnc(-c3cccs3)o2)cc1	-9%[46.1 µM]	16%[46.1 µM]	/	/	5%	/
COc1cc(C(=S)N2CCOCC2)ccc1OC(=O)/C=C/c1ccco1	/	/	20*	-1%	-15%	23
COC(=O)c1cc2c(s1)-c1cc(F)ccc1OC2	?	1%	12	13%	31%	7
COc1cc(/C=C/[N+](=O)[O-])ccc1OCc1cccc(C(=O)O)c1	0.63µM*	?	83*	-4%	10µM*	131*
Cc1nc(C)c(-c2ccc(SCC(=O)Nc3cccc(Cl)c3)nn2)s1	-1%[46.1 µM]	1%[46.1 µM]	14	10µM*	?	-6
CCOc1ccc2oc(C(=O)NC(C)(C)CC)c(C)c2c1	?	?	48*	-2%	27%	67*
COc1ccc(S(=O)(=O)NCc2cccnc2)cc1C(=O)N1CCCCC1	/	6%[46.1 µM]	-2	17%	44%	-3
CC1Cc2ccccc2N1C(=O)CNc1cccc(S(=O)(=O)N2CCCC2)c1 (configuration not stated)	-18%	-1%[46.1 µM]	-4	-4%	?	-5
O=C(C1CCC(CNS(=O)(=O)c2cccs2)CC1)N1CCN(c2ccc(F)cc2)CC1 (configuration not stated)	?	3.2µM*	-3	?	?	-7
SMILES	LASV entry inh	Marburg entry inh	Cycloheximide cs	HCV inh	FMDV inh	Shiga toxin inh
[O-]/C(=C(\C(=S)Nc1ccccc1F)[n+]1ccccc1)c1ccc(OC(F)F)cc1	/	/	11	2%	-7%	-8
Cn1c(N/N=C/c2cc3ccccc3nc2Cl)nc2ccccc21	?	?	31	?	-10%	78*
O=C(/C=C/c1cccs1)c1ccc(NC(=O)c2cccc(Br)c2)cc1	0%	-7%	62*	6.3µM*	1%	131*
Cc1cccc(C)c1OCC(=O)Nc1cccc(S(=O)(=O)N2CCCCCC2)c1	/	/	/	/	-14%	/
Cc1coc2cc3oc(=O)c(CCC(=O)NCCCN4CCOCC4)c(C)c3cc12	/	/	-1	-38%	-11%	4
COC(=O)c1sccc1-c1ccc(C(N)=O)o1	/	/	-3	/	/	10
COc1ccc(OCC(=O)Nc2ccc3c(c2)CCC3)cc1	/	/	/	2%	27%	/
NCCc1nnc(SCc2ccccc2)o1	?	5%	-6	0%	-11%	-21
CCN(CC)S(=O)(=O)c1ccc(NC2c3ccccc3C(=O)N2c2ccc(C)cn2)cc1 (configuration not stated)	/	/	1	14µM*	27%	8
Cn1c(=O)oc2cc(S(=O)(=O)NCCC(=O)Nc3ccc4c(c3)OCCO4)ccc21	26%	-6%	20*	9%	0%	14
O=C(CCC1CCCC1)NCc1cccs1	4%	18%	26*	14%	92%	99
Cn1ccnc1SCC(=O)Nc1ccc2c(c1)OC(F)(F)O2	/	/	15*	/	/	22
Cc1ccc(-c2nc3ncccc3n2O)cc1	/	/	8	20%	15%	27
COc1ccccc1OCc1ccc(C(=O)Nc2cc(OC)c(OC)c(OC)c2)o1	/	/	-4	?	-25%	-5
Cn1c(=N)n(CC(=O)c2ccc(F)cc2)c2ccccc21	?	?	37*	?	-24%	68*
COc1ccc(NC(=O)Cn2c(=O)n(-c3ccccc3)c(=O)c3ccc(C(=O)NCc4ccc5c(c4)OCO5)cc32)cc1	?	-9%[46.1 µM]	/	/	6%	/
Cn1c2ccccc2c(=O)c2c(=O)n(C3CCCCCC3)c(C3CCCCC3)nc21	-4%	-19%	-6	1%	25µM*	-13
O=[N+]([O-])c1ccc(-n2cc(-c3ccccc3)nn2)cc1	/	/	14*	4%	64%	11
Cc1noc(COc2ccccc2OCC(N)=O)c1Cl	-4%	-5%	-3	9%	-13%	18
COc1ccc(/C=C/C(=O)c2cc(Cl)cc(Cl)c2O)c(OC)c1	0%	0%	-2	?	2%	-5
Cc1ccc(Cl)c(OCC(=O)NCC(c2cccs2)N2CCOCC2)c1 (configuration not stated)	?	?	/	13µM*	?	/
O=C(Cn1c(=O)oc2cccnc21)Nc1ccccc1Oc1ccc(Cl)cc1Cl	-26%[46.1 µM]	?	-3	9%	5%	-11
Cc1cc(C(=O)N/N=C/c2cccnc2)c2ccccc2n1	-7%	?	-6	-3%	-13%	-7
COc1cccc(-c2nc(C(=O)NCCCN3CCOCC3)cc3c2[nH]c2ccccc23)c1	/	/	1	11µM*	-28%	1
COc1cc(NC(=O)c2cnc(N)o2)cc(C(=O)Nc2cccc(C(F)(F)F)c2)c1	/	/	-3	?	18µM*	-4
